# Columns and labels:
# Experiment in all cases: universal protein binding microarray (PBM); transcription factors of Arabidopsis thaliana; high values mean tight binding
# [1] = target: T1, GST-ANAC092(1-176) (Arabidopsis thaliana, UniProt Q9FKA0 1-176); details: protein: recombinant; tags: GST; chain copies: 2; dsDNA, one strand shown
# T1 sequence: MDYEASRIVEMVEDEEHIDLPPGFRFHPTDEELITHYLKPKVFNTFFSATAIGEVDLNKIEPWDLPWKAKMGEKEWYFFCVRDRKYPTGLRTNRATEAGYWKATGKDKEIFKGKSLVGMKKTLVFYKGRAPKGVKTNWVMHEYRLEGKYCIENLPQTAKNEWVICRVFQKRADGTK
# In short: (§1)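 Binding is expressed as the normalised enrichment score (E-score). Proteins carrying a GST tag, whether NAC-domain, full-length or DNA-binding-domain forms, were induced in cells, and zinc acetate was added for zinc-finger proteins. After purification on glutathione–Sepharose 4B and quantification by A280 or anti-GST western blot, each was applied in duplicate at 200 to 500 nM final to custom all-10-mer Agilent 4 × 180K arrays made double-stranded by primer extension. Gapped and ungapped 8-mers were scored.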
# [2] = target: T2, GST-ANAC019 NAC domain (Arabidopsis thaliana, UniProt Q9C932 14-162); details: protein: recombinant; tags: GST; chain copies: 2; dsDNA, one strand shown
# T2 sequence: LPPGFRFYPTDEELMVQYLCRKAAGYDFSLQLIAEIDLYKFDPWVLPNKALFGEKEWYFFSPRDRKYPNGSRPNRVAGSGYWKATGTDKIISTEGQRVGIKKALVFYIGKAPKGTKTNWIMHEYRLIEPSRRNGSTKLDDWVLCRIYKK
# In short: as §1
# [3] = target: T3, GST-ANAC055(1-171) (Arabidopsis thaliana, UniProt Q9LDY8 1-171); details: protein: recombinant; tags: GST; chain copies: 2; dsDNA, one strand shown
# T3 sequence: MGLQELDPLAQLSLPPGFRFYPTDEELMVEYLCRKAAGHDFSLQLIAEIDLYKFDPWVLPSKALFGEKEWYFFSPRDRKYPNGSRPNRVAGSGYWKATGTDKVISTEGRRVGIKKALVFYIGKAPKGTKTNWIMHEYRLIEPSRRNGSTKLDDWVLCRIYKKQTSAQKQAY
# In short: as §1
# [4] = target: T4, GST-ATAF1 NAC domain (Arabidopsis thaliana, UniProt Q39013 7-158); details: protein: recombinant; tags: GST; chain copies: 2; dsDNA, one strand shown
# T4 sequence: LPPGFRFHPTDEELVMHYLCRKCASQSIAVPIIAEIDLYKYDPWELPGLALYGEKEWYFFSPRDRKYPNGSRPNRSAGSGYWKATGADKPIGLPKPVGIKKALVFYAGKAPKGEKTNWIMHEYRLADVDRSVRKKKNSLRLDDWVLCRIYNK
# In short: as §1
# [5] = target: T5, GST-ANAC092(1-285) full length (Arabidopsis thaliana, UniProt Q9FKA0 1-285); details: protein: recombinant; tags: GST; chain copies: 2; dsDNA, one strand shown
# T5 sequence: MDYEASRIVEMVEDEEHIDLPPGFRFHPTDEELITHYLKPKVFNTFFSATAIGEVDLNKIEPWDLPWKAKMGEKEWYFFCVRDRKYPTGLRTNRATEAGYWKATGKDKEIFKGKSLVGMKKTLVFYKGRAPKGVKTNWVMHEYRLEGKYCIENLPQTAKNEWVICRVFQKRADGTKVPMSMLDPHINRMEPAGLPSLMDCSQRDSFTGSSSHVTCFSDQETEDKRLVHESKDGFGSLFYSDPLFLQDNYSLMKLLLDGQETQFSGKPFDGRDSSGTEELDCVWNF
# In short: as §1
# [6] = target: T6, GST-NAP(1-166) (Arabidopsis thaliana, UniProt O49255 1-166); details: protein: recombinant; tags: GST; chain copies: 2; dsDNA, one strand shown
# T6 sequence: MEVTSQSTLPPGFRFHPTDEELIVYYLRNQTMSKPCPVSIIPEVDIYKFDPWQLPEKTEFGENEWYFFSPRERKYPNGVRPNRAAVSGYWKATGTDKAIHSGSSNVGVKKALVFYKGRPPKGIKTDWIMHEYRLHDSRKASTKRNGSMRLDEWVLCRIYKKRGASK
# In short: as §1
# [7] = target: T7, GST-NST2(1-184) (Arabidopsis thaliana, UniProt Q9M274 1-184); details: protein: recombinant; tags: GST; chain copies: 2; dsDNA, one strand shown
# T7 sequence: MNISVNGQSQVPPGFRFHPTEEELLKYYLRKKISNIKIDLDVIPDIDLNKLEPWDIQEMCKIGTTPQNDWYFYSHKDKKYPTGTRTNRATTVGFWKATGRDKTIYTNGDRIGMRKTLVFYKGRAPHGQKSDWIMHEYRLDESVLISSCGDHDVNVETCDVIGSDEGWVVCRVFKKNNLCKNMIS
# In short: as §1
# [8] = target: T8, GST-VND3 NAC domain (Arabidopsis thaliana, UniProt Q9FH59 12-162); details: protein: recombinant; tags: GST; chain copies: 2; dsDNA, one strand shown
# T8 sequence: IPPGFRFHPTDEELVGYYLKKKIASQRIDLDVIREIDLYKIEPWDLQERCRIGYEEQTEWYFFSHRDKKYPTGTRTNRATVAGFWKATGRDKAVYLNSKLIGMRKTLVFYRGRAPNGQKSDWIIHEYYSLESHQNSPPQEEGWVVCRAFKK
# In short: as §1
# [9] = target: T9, GST-VND7 NAC domain (Arabidopsis thaliana, UniProt Q9C8W9 9-158); details: protein: recombinant; tags: GST; chain copies: 2; dsDNA, one strand shown
# T9 sequence: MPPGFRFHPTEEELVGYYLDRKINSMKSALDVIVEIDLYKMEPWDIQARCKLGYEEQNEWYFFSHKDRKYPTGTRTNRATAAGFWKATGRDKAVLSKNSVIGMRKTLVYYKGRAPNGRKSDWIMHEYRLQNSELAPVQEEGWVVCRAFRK
# In short: as §1
# [10] = target: GST-WRKY1(266-371) (Arabidopsis thaliana, UniProt Q9SI37 266-371); details: protein: recombinant; tags: GST; dsDNA, one strand shown
# In short: as §1
# [11] = target: GST-NTL6(1-168) (Arabidopsis thaliana, UniProt Q9SCK6 1-168); details: protein: recombinant; tags: GST; chain copies: 2; dsDNA, one strand shown
# In short: as §1
# [12] = target: T10, GST-NTL8 NAC domain (Arabidopsis thaliana, UniProt Q9XIN7 14-156); details: protein: recombinant; tags: GST; chain copies: 2; dsDNA, one strand shown
# T10 sequence: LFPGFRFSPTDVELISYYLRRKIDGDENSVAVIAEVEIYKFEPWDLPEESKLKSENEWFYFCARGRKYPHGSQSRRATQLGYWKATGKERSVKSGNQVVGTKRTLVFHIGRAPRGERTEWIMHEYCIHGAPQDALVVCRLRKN
# In short: as §1
# [13] = target: T11, GST-SND1(1-203) (Arabidopsis thaliana, UniProt Q9LPI7 1-203); details: protein: recombinant; tags: GST; chain copies: 2; dsDNA, one strand shown
# T11 sequence: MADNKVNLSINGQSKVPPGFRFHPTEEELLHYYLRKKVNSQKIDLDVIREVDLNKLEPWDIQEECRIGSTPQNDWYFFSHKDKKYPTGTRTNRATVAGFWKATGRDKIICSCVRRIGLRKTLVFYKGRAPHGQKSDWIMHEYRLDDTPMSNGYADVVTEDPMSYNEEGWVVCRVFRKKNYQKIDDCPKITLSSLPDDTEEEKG
# In short: as §1
# Chain of GST-WRKY1(266-371) (Q9SI37 266-371): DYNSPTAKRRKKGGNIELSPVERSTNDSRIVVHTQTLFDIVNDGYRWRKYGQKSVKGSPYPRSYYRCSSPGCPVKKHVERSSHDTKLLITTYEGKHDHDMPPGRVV
# Chain of GST-NTL6(1-168) (Q9SCK6 1-168): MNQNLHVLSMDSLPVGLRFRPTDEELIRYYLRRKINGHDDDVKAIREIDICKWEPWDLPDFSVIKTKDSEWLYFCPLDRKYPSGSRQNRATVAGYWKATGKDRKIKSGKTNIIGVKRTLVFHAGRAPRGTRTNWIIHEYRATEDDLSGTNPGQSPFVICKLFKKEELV
sequence,measurement,setting,value
ACGGCAGT,binding signal,[1],0.207 E-score
same,binding signal,[2],0.418 E-score
same,binding signal,[3],0.311 E-score
same,binding signal,[4],0.212 E-score
same,binding signal,[5],0.263 E-score
same,binding signal,[6],0.0813 E-score
same,binding signal,[7],0.138 E-score
same,binding signal,[8],0.342 E-score
same,binding signal,[9],0.238 E-score
same,binding signal,[10],0.0779 E-score
ATTTCCTC,binding signal,[11],0.148 E-score
same,binding signal,[7],0.115 E-score
same,binding signal,[12],0.437 E-score
same,binding signal,[13],0.091 E-score
ACGCCACG,binding signal,[1],0.382 E-score
same,binding signal,[2],0.147 E-score
same,binding signal,[3],0.14 E-score
same,binding signal,[4],0.0586 E-score
same,binding signal,[5],0.409 E-score
same,binding signal,[7],0.128 E-score
same,binding signal,[13],0.249 E-score
ACTAGTCA,binding signal,[1],0.0862 E-score
same,binding signal,[2],0.0985 E-score
same,binding signal,[3],0.134 E-score
same,binding signal,[4],0.0655 E-score
same,binding signal,[5],0.0648 E-score
same,binding signal,[6],0.0759 E-score
same,binding signal,[12],0.128 E-score
same,binding signal,[8],0.108 E-score
same,binding signal,[9],0.0656 E-score
same,binding signal,[10],0.435 E-score
GCTAAGGA,binding signal,[11],0.41 E-score
same,binding signal,[5],0.142 E-score
same,binding signal,[13],0.064 E-score
ACTCAACC,binding signal,[1],0.366 E-score
same,binding signal,[3],0.0786 E-score
same,binding signal,[4],0.117 E-score
same,binding signal,[5],0.408 E-score
same,binding signal,[7],0.221 E-score
same,binding signal,[13],0.381 E-score
AAGTCAAA,binding signal,[1],0.0569 E-score
same,binding signal,[11],0.135 E-score
same,binding signal,[2],0.084 E-score
same,binding signal,[4],0.16 E-score
same,binding signal,[6],0.102 E-score
same,binding signal,[7],0.0885 E-score
same,binding signal,[8],0.0889 E-score
same,binding signal,[9],0.106 E-score
same,binding signal,[10],0.488 E-score
GGGGGTAA,binding signal,[11],0.147 E-score
same,binding signal,[5],0.166 E-score
same,binding signal,[12],0.403 E-score
same,binding signal,[13],0.229 E-score
TACGCGAA,binding signal,[1],0.268 E-score
same,binding signal,[3],0.0984 E-score
same,binding signal,[4],0.119 E-score
same,binding signal,[5],0.368 E-score
same,binding signal,[6],0.0761 E-score
same,binding signal,[7],0.185 E-score
same,binding signal,[13],0.416 E-score
CTACGCCA,binding signal,[1],0.283 E-score
same,binding signal,[4],0.057 E-score
same,binding signal,[5],0.34 E-score
same,binding signal,[7],0.147 E-score
same,binding signal,[13],0.454 E-score
ACAGTCAA,binding signal,[1],0.141 E-score
same,binding signal,[3],0.0601 E-score
same,binding signal,[4],0.081 E-score
same,binding signal,[5],0.0848 E-score
same,binding signal,[6],0.0868 E-score
same,binding signal,[12],0.164 E-score
same,binding signal,[8],0.0711 E-score
same,binding signal,[9],0.0752 E-score
same,binding signal,[10],0.477 E-score
GAGGAAAC,binding signal,[1],0.0974 E-score
same,binding signal,[4],0.0627 E-score
same,binding signal,[5],0.0772 E-score
same,binding signal,[6],0.0571 E-score
same,binding signal,[12],0.465 E-score
same,binding signal,[13],0.099 E-score
TGAGGAAA,binding signal,[1],0.0937 E-score
same,binding signal,[11],0.106 E-score
same,binding signal,[7],0.105 E-score
same,binding signal,[12],0.429 E-score
same,binding signal,[13],0.172 E-score
CACGCCAG,binding signal,[1],0.385 E-score
same,binding signal,[2],0.0856 E-score
same,binding signal,[5],0.429 E-score
same,binding signal,[13],0.178 E-score
AAAGGTAA,binding signal,[11],0.262 E-score
same,binding signal,[3],0.192 E-score
same,binding signal,[5],0.0772 E-score
same,binding signal,[6],0.0527 E-score
same,binding signal,[7],0.199 E-score
same,binding signal,[12],0.402 E-score
same,binding signal,[13],0.124 E-score
CTGGCGTA,binding signal,[1],0.371 E-score
same,binding signal,[2],0.106 E-score
same,binding signal,[3],0.0635 E-score
same,binding signal,[5],0.396 E-score
same,binding signal,[7],0.203 E-score
same,binding signal,[13],0.409 E-score
GTATTGAC,binding signal,[1],0.0776 E-score
same,binding signal,[3],0.0594 E-score
same,binding signal,[5],0.147 E-score
same,binding signal,[6],0.121 E-score
same,binding signal,[8],0.0734 E-score
same,binding signal,[9],0.0877 E-score
same,binding signal,[10],0.455 E-score
AGGAAATC,binding signal,[1],0.0998 E-score
same,binding signal,[11],0.102 E-score
same,binding signal,[7],0.0993 E-score
same,binding signal,[12],0.437 E-score
same,binding signal,[13],0.0802 E-score
AGGTAAGG,binding signal,[11],0.27 E-score
same,binding signal,[2],0.101 E-score
same,binding signal,[5],0.0822 E-score
same,binding signal,[12],0.424 E-score
same,binding signal,[13],0.147 E-score
CTAAGGAA,binding signal,[1],0.125 E-score
same,binding signal,[11],0.47 E-score
same,binding signal,[5],0.128 E-score
same,binding signal,[7],0.144 E-score
same,binding signal,[12],0.246 E-score
same,binding signal,[13],0.306 E-score
CTTTTGAC,binding signal,[1],0.158 E-score
same,binding signal,[11],0.0997 E-score
same,binding signal,[3],0.114 E-score
same,binding signal,[4],0.168 E-score
same,binding signal,[5],0.0903 E-score
same,binding signal,[8],0.12 E-score
same,binding signal,[9],0.101 E-score
same,binding signal,[10],0.448 E-score
